MITF inh – MITF inhibitors, primary screen, biochemical, AlphaScreen, human; Microphthalmia-associated transcription factor (Homo sapiens), O75030; AlphaScreen MITF homodimerization, bead proximity signal; inhibition, % at 2.6 µM; actives 0.91% (n = 650,000); AID 1259374, 2018; in the data active = inhibition above about 50%;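 also: 0% = vehicle wells with protein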
Target sequence (O75030 whole entry, looked up): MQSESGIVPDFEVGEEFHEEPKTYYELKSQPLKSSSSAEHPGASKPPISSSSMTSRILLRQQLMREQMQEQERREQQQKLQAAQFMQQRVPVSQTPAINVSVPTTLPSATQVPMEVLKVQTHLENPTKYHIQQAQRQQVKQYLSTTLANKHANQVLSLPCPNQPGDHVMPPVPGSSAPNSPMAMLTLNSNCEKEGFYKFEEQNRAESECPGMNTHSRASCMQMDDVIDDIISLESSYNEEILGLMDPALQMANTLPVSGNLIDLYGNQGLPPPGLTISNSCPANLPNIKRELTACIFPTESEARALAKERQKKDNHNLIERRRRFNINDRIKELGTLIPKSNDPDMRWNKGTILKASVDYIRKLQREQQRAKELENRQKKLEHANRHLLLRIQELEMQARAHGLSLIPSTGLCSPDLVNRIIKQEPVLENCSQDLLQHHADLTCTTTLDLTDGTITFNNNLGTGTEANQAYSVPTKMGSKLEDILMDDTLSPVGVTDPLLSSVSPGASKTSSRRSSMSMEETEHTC
TEAD-YAP block – TEAD-YAP interaction inhibition, primary screen, TEAD-YAP interaction inhibitor project, luminescence, HEK-TIYL cells; inhibition, % at 9.12 µM; actives 1.4% (n = 640,000); TEAD-Gal4/YAP UAS-luciferase luminescence; in the data active = inhibition above about 32%;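 also: 0% = median of test compound wells and 100% = reference inhibitor wells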
GPR151 ag – activators of human GPR151, primary screen, cell-based, PathHunter beta-arrestin, luminescence. activation, % at 11.2 µM. G-protein coupled receptor 151 (Homo sapiens), Q8TDV0. PathHunter beta-arrestin GPR151 cells. actives 1% (n = 650,000); in the data active = activation above about 4.9%;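 also: 0% = median of compound wells and 100% = cells with positive control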
FBW7 act – FBW7 E3 ligase activators, primary screen, biochemical, AlphaScreen, human | AID 1259310, 2017 | normalized activity (activation), % at 26.1 µM | AlphaScreen FBW7–phospho-cyclin E peptide binding, activator screen | actives 0.13% (n = 650,000) | F-box/WD repeat-containing protein 7 (Homo sapiens), Q969H0; in the data active = normalized activity above about 1.9%;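 also: purified mutant Fbw7 with reduced substrate affinity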
* marks the source's active call; other numbers are inactive results; ! = not active in a repeat. Sampled rows, rich in hits. Any-hit rate of the full collection: about 3.4%.

SMILES	MITF inh	TEAD-YAP block	GPR151 ag	FBW7 act
CCc1c(C(=O)c2ccc(Cl)cc2)oc2ccc3c(C)cc(=O)oc3c12	28	-6	-2	1
CC(C)C(=O)NC(c1ccc(Cl)cc1)c1ccc2cccnc2c1O (stereo not drawn)	12	85*	1	-2
C=CCOC1OC(COC(C)=O)C(OC(C)=O)C(OC(C)=O)C1NC(C)=O (stereo not drawn)	-2	-2	0	0
CC(C)Oc1ccc(CC(=O)c2ccc(O)cc2O)cc1	-3	66*	-2	0
Oc1c(C(Nc2ccc(F)cc2)c2ccncc2)ccc2cccnc12 (stereo not drawn)	61*	-3	-1	-2
Cc1nc2c(C(=O)O)c[nH]n2c(=O)c1Cc1ccc(Cl)cc1	-8	7	0	0
Cc1ccc(N2C(=O)C3C4c5ccccc5C(C=O)(c5ccccc54)C3C2=O)cc1[N+](=O)[O-] (stereo not drawn)	8	34*	1	0
CC(=O)C1=C(C)NC(=O)NC1c1ccc(-c2ccc(Br)cc2)o1 (stereo not drawn)	-5	2	-1	0
O=C(c1ccc(Br)cc1)N1N=C(C(F)F)CC1(O)C(F)F (stereo not drawn)	-3	7	1	0
CC(C)n1cnc2c(NCc3nc4ccccc4[nH]3)nc(Nc3ccc4ncccc4c3)nc21	13	40*	-1	0
Cc1[nH]c2c(C(=O)NCC3Cc4c(F)ccc(-c5ncccn5)c4O3)cccc2c1C (stereo not drawn)	9	32*	2	0
CNS(=O)(=O)c1ccccc1Nc1cc(Nc2ccc3c(c2)CCC(=O)N3)ncc1C(F)(F)F	-5	93*	0	0
NNC(=S)/N=C/c1c2ccccc2cc2ccccc12	7	8	-1	0
COc1ccc2c(c1)c(CC(=O)Nc1ccccn1)c(C)n2C(=O)c1ccc(Cl)cc1	0	37*	2	0
CCOc1ccc(C2C(C(=O)Nc3cccc(C)n3)=C(C)NC3=C2C(=O)CCC3)cc1 (stereo not drawn)	4	-6	0	0
O=C(O)c1cc(Nc2c([N+](=O)[O-])c(=O)oc3ccccc23)ccc1Cl	20	11	0	0
CCOC(=O)/C=C/C(=O)Nc1ccc(S(=O)(=O)N2CCOCC2)cc1	-6	5	0	0
CCOc1cccc(OCCn2ccnc2)c1	43	2	0	0
CC(CNC(=O)Nc1ccc(Cl)cc1)NC(=O)Nc1ccc(Cl)cc1 (stereo not drawn)	-21	4	0	0
N/C(=N\N=C\c1c(O)ccc2ccccc12)c1ccccn1	11	60*	-2	-1
COc1ccc(-c2nc3cc(C)ccc3o2)cc1	0	69*	-7	0
CCSc1nc2ccccc2n1CC(=O)Nc1ccccc1[N+](=O)[O-]	10	-2	0	0
CCNC(=O)NNC(=O)C(=O)Nc1ccc(C)c(C)c1	11	-4	0	0
CCCCC1(CCCC)C(=O)NC(=O)N=C1N	-19	6	-1	0
Cc1cccc(N2C(=O)/C(=C/C=C/c3ccco3)C(=O)NC2=S)c1	58*	-8	1	0
SMILES	MITF inh	TEAD-YAP block	GPR151 ag	FBW7 act
CC(=O)Nc1cc(-c2ccccc2)nn1Cc1ccc(Cl)cc1	1	0	1	0
Cc1sc(NC(=O)c2ccc(Cl)s2)c(C(N)=O)c1-c1ccc(F)cc1	8	36*	1	0
CC(=O)Nc1cccc(NC(=S)Nc2ccc(S(N)(=O)=O)cc2)c1	-2	1	0	0
Cc1cccc(NC(=O)/C(C#N)=C\c2ccco2)c1	8	-62	1	0
Cc1nn(C)c(C)c1-c1ccc(C(N)=O)s1	13	-6	-2	0
Cc1cnc(Nc2ccc(N3CCOCC3)cc2)nc1NCc1ccccc1	30	37*	1	0
COC(=O)CSC1=C(C#N)C(c2ccc(Cl)cc2)CC(=O)N1 (stereo not drawn)	5	-9	-1	0
COC(=O)C(C)NC(=O)C(Cc1c[nH]c2ccccc12)NC(C)=O (stereo not drawn)	2	5	0	1
CCOc1cc(C)c(S(=O)(=O)N2CC(C)OC(C)C2)cc1C (stereo not drawn)	13	-3	1	0
Cc1ccc2ncnc(NC3CCCCC3)c2c1	32	37*	-1	0
O=C(Nc1ccccc1Cl)c1cc(I)cc([N+](=O)[O-])c1	23	-7	-1	0
COCCCNC(=O)c1c(NC(=O)Cc2coc3ccc(C)cc23)sc2c1CCCC2	9	48*	2	0
Cc1c(O)ccc(/C=N/Nc2ncccc2[N+](=O)[O-])c1O	-5	71*	-9	0

Assay outcomes: PubChem, The Scripps Research Institute Molecular Screening Center
